Test results as given in paper PMC12670160, “A drug-repurposing screen of FDA- and EMA-approved drugs identifies two NF-κB inhibitors active against eumycetoma” (Journal of Antimicrobial Chemotherapy, 2025).
Where a name gives a salt, the structure may show the parent alone. Out of some 5,300 compounds screened, about 130 (2.5%) showed an effect of 50% or more. The list comes from a sample in which strong results are over-represented; it also holds similar structures and randomly drawn compounds.

These molecules were tested on M. mycetomatis strain mm55. Settings: primary screen, metabolic activity vs growth control; 96 h, 2 µM; inhibitor.

Structure (SMILES) | % viability [%]
O=C(O)CC(O)(CC(=O)O)C(=O)O.[Li].[Li].[Li] [ONC0004255, lithium citrate hydrate] | 60.67
CCN(CC)C(=O)N[C@H]1CC2c3cccc4[nH]cc(c34)CC2N(C)C1 (stereo partly drawn) [ONC0002019, terguride] | 81.88
Clc1ccc(C(Cn2ccnc2)OCc2c(Cl)cccc2Cl)c(Cl)c1 (stereo not drawn) [Isoconazole nitrate (Travogen), Isoconazole nitrate] | 2.362
COC1/C=C/OC2(C)Oc3c(C)c(O)c4c(O)c(c(/C=N/N=C/N5CCCCC5)c(O)c4c3C2=O)NC(=O)/C(C)=C\C=C\C(C)C(O)C(C)C(O)C(C)C(OC(C)=O)C1C (stereo not drawn) [ONC0003798, fce22250] | 33.52
c1cc(OCCN2CCCCC2)cc(-c2n[nH]c3ccc(-c4nc[nH]n4)cc23)c1 [ONC0000900, cc401 hydrochloride] | 73.26
N=C(N)c1cc2ccc(OC(=O)c3cccs3)cc2s1 [ONC0004238, bcx 1470 methanesulfonate] | 62.8
CC(=O)OCC1=C(C(=O)O)N2C(=O)[C@@H](NC(=O)CSC(=NC(C)C)NC(C)C)[C@H]2SC1 [ONC0003427, cefathiamidine] | 77.15
O=C(CC1CC(c2ccc(F)cc2F)=NO1)N1CCOCC1 (stereo not drawn) [ONC0000237, cpsi1306] | 89.07
COc1cc2c(NC3CCN(C)CC3)nc(N3CCCN(C)CC3)nc2cc1OCCCN(C)C [ONC0000276, unc0224] | 85.54
CCCCCCCNS(=O)(=O)c1cccc2c(Cl)cccc12 [ONC0003431, sc10] | 68.77
CCCCC(=O)O[C@H]1CC[C@H]2[C@@H]3CCc4cc(O)ccc4[C@H]3CC[C@]12C [ONC0000727, estradiol valerate] | 49.76
COc1cc([S+](C)[O-])ccc1-c1nc2ncccc2[nH]1 (stereo not drawn) [ONC0002956, sulmazole] | 88.35
C=CCOC(Cn1ccnc1)c1ccc(Cl)cc1Cl (stereo not drawn) [ONC0005416, enilconazole sulfate] | 2.508
CN1C(=O)N[C@H](Cc2c[nH]c3c(Cl)cccc23)C1=O [ONC0000938, necrostatin 2] | 58.02
CC/C(=C(\c1ccc(O)cc1)c1ccc(OCCN(C)C)cc1)c1ccccc1 [ONC0002197, afimoxifene] | 79.17
CC(=O)NC1=NN(C(C)=O)C(C)(c2ccccc2)S1 (stereo not drawn) [ONC0002658, k858] | 49.67
[H]/N=C(/N)N/C(=N/[H])NCCc1ccccc1 [ONC0000619, phenformin hydrochloride] | 104.4
CCOC(=O)c1c2c3c(cccc3[nH]c1=O)C(=O)c1ccccc1-2 [ONC0001061, nqdi1] | 43.7
C[C@H](NC(=O)C(C)(C)Oc1ccc(C(F)(F)F)cn1)[C@@H](Cc1ccc(Cl)cc1)c1cccc(C#N)c1 [ONC0002066, taranabant] | 72.16
CCn1c(-c2nonc2N)nc2cnc(Oc3cccc(NC(=O)c4ccc(OCCN5CCOCC5)cc4)c3)cc21 [ONC0002474, gsk269962] | 46.2
COC(=O)[C@H](NC(=O)c1cc(-c2ccccc2)nc2ccccc12)c1ccccc1 [ONC0001501, sb218795] | 80.75
CCOC(=O)c1ccccc1OC(=O)CCCCCCCC(=O)Oc1ccccc1C(=O)OCC [ONC0003554, tu2100] | 98.87
O=C(O)/C(Cc1ccccc1[N+](=O)[O-])=N/Nc1nc(-c2ccc(Cl)c(Cl)c2)cs1 [ONC0005147, 4egi1] | 73.1
c1cc(Nc2cc(C3CC3)[nH]n2)nc(Nc2ccc3[nH]cnc3c2)n1 [ONC0003009, apy29] | 67.52
CN(C)[C@@H]1C(=O)C(C(N)=O)C(=O)[C@@]2(O)C(=O)C3C(=O)c4c(O)cccc4[C@@](C)(O)[C@H]3C[C@@H]12 (stereo partly drawn) [ONC0000563, tetracycline hydrochloride] | 113.1
CC(C)NCC(O)c1ccc(N)c(C#N)c1 (stereo not drawn) [ONC0003014, cimaterol] | 76.31
Cc1ccc(-c2ccc(C)cn2)nc1 [ONC0002143, abametapir] | 65.91

Structure (SMILES) | % viability [%]
CCOC(=O)NNc1ccc(N(CC)CC(C)O)nn1 (stereo not drawn) [ONC0001944, cadralazine] | 72.29
COC(=O)CC1CC(c2ccc(O)cc2)=NO1 (stereo not drawn) [ONC0001839, iso1] | 78.97
O=C(O[C@@H]1C[C@@H]2C[C@@H]3C[C@H](C1)N2CC3=O)c1c[nH]c2ccccc12 [ONC0005492, dolasetron] | 77.8
CN(C)CC/C=C1/c2ccccc2COc2ccc(CC(=O)O)cc21 [ONC0004990, olopatadine hydrochloride opatanol] | 101
[2H]C([2H])([2H])C(O)(CCO[C@@H](C)[C@H]1CC[C@H]2/C(=C/C=C3/C[C@@H](O)C[C@H](O)C3=C)CCC[C@]12C)C([2H])([2H])[2H] [ONC0001868, maxacalcitol] | 112.3
N=C(N)/N=C(\N)N1CCOCC1 [ONC0005372, moroxydine hydrochloride] | 114.7
C[C@H]1CC2C([C@@H](O)C[C@@]3(C)C2CC[C@]3(O)C(=O)COC(=O)CCC(=O)O)[C@@]2(C)C=CC(=O)C=C12 (stereo partly drawn) [ONC0003156, methylprednisolone sodium succinate] | 82.41
N[C@H](Cc1ccccc1)C(=O)O [ONC0002457, dphenylalanine] | 101.3
Cc1nnc(C(C)C)n1[C@@H]1C[C@H]2CC[C@@H](C1)N2CC[C@H](NC(=O)C1CCC(F)(F)CC1)c1ccccc1 [ONC0004641, maraviroc] | 78.39
CC1=NN(c2ccc(C)c(C)c2)C(=O)/C1=N/Nc1cccc(-c2cccc(C(=O)O)c2)c1O [ONC0004936, eltrombopag olamine] | 85.22
C[C@@H](c1nc(-c2ccc(C#N)cc2)cs1)[C@](O)(Cn1cncn1)c1cc(F)ccc1F [Isavuconazole] | 3.591
C/C(O)=C(\C#N)C(=O)Nc1ccc(C(F)(F)F)cc1 [ONC0000878, teriflunomide] | 64.9
C[C@@H]1[C@H](O)[C@@H](C)/C=C/C=C/CC/C=C/C=C/C=C/C=C/[C@H](O[C@@H]2O[C@H](C)[C@@H](O)[C@H](N)[C@@H]2O)C[C@@H]2O[C@](O)(C[C@@H](O)[C@H](O)CC[C@@H](O)C[C@@H](O)C[C@@H](O)CC(=O)O[C@H]1C)C[C@H](O)[C@H]2C(=O)O [ONC0002036, nystatin] | 93.36
CCCCCC(C)N (stereo not drawn) [ONC0003207, tuaminoheptane sulfate] | 110.6
CC(C)(C)c1cc(C=C(C#N)C#N)cc(Br)c1O [ONC0004740, ag1024] | 105.8
CCCCCCOc1nsnc1C1=CCCN(C)C1.O=C(O)C(=O)O [ONC0001841, xanomeline oxalate] | 152.3
CC(C)n1c(/C=C/[C@@H](O)C[C@@H](O)CC(=O)O)c(-c2ccc(F)cc2)c2ccccc21 (racemic) [ONC0004817, fluvastatin sodium lescol] | 110.8
COC(=O)Nc1nc2ccc([S+]([O-])c3ccccc3)cc2[nH]1 (stereo not drawn) [ONC0004180, oxfendazole] | 72.44
CC1=C(CCC(=O)O)c2cc3[nH]c(cc4nc(cc5[nH]c(cc1n2)c(C)c5C(C)O)C(C)=C4C(C)O)c(C)c3CCC(=O)O (stereo not drawn) [ONC0002122, hematoporphyrin] | 86.42
Cc1csc2c(N[C@@H](C)CN3CCN(S(=O)(=O)c4ccc(Cl)c(Cl)c4)CC3)ncnc12 [ONC0001129, lpa2 antagonist 1] | 45.06
CC(C)[C@@H]1CC[C@@H](C)C[C@H]1O [ONC0003141, levomenthol] | 69.71
CC/C(=C(/CC)c1ccc(O)cc1)c1ccc(O)cc1 [ONC0003197, diethylstilbestrol] | 93.2
C=C1C(=O)O[C@@H]2[C@H]3O[C@]3(C)CC/C=C(\C)CC[C@@H]12 [ONC0002950, parthenolidealternatestereo] | 150.2
CC(C)S(=O)(=O)NC[C@H](C)c1ccc(-c2ccc(CCNS(C)(=O)=O)cc2)cc1 [ONC0000792, mibampator] | 65.07
NC(N)=NCCC[C@H](N)C(=O)NCC(=O)N[C@@H](CC(=O)O)C(=O)N[C@@H](CO)C(=O)O [ONC0002282, argglyaspser] | 101.1
Oc1ccc([C@H]2COc3cc(O)ccc3C2)cc1 [ONC0004406, equol] | 119.9
Fc1cc(F)c2c(c1)[C@H]1C=CC[C@H]1C(c1cccnc1)N2 (mixture of isomers) [ONC0005186, golgicide a] | 78.39
